About 83,000 compounds went through this panel and 20% of them were active in at least one assay; those are over-represented in the sample as a whole.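 Cells were grown in 96-well plates and exposed to the test compound at a single concentration for 48 hours; results are reported as percent growth, with values below 10 considered active.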 Unmarked numbers belong to inactive results. Active and inactive are the calls of the source.
How the values were obtained:
Assay in all cases: NCI-60 one-dose screen, 48 h (100 = growth as untreated, 0 = no growth, -100 = all killed)
Details in all cases: 10 µM unless noted
[1] = test system: HCT-15 colon
[2] = test system: HT29 colon
[3] = test system: SNB-75 CNS
[4] = test system: SNB-19 CNS
[5] = test system: U251 CNS
[6] = test system: PC-3 prostate
[7] = test system: SK-MEL-5 melanoma
[8] = test system: UACC-62 melanoma
[9] = test system: SK-MEL-28 melanoma
[10] = test system: SK-MEL-2 melanoma
[11] = test system: EKVX NSCLC
[12] = test system: SN12C renal
[13] = test system: UO-31 renal
[14] = test system: TK-10 renal
[15] = test system: ACHN renal
[16] = test system: CAKI-1 renal
[17] = test system: A498 renal
[18] = test system: CCRF-CEM leukemia
[19] = test system: MOLT-4 leukemia

Compound | growth [1] [%] | growth [2] [%] | growth [3] [%] | growth [4] [%] | growth [5] [%] | growth [6] [%] | growth [7] [%] | growth [8] [%] | growth [9] [%] | growth [10] [%] | growth [11] [%] | growth [12] [%] | growth [13] [%] | growth [14] [%] | growth [15] [%] | growth [16] [%] | growth [17] | growth [18] | growth [19] [%]
O=C1C(=O)c2ccccc2C(O)=C1CCCc1ccc(C2CCCCC2)cc1 | 41.4 | 41.8 | 54.9 | 39.9 | 45.4 | 39.2 | 20.6 | 47.9 | 47.4 | 104 | 60.2 | 43.2 | 75.9 | 52.5 | 37 | 19.7 | 56.7% | 9.07% (active) | 29.2
NCCNc1nc(-c2ccccc2)nc2nc(-c3ccccc3)oc12 | 70 | 71.6 | 61.9 | 89.8 | 70.3 | 80.4 | 89.2 | 99.9 | 103 | 107 | 102 | 80.6 | 69.6 | 119 | 79 | 73.9 | 90% | 91.5% | 73.6
CC(=O)NC1=C(C#N)C(c2ccccc2Cl)c2c(ccc3ccccc23)O1 (configuration not stated) | 32 | 51.6 | 30.1 | 58.1 | 69.3 | 60.6 | 56.7 | 36.6 | 66.4 | 59.2 | 63.5 | 70.8 | 49.8 | 141 | 65 | 37.2 | 56.2% | 60.8% | 50.2
CC(=O)O[C@H]1CC[C@@]2(C)[C@@H](CC[C@@H]3[C@@H]2CC(=O)[C@@]2(C)[C@H]3C[C@@H](C3CCCC3=O)[C@@H]2C(C)=O)C1 (some centres not stated) | 106 | 95.6 | 97.4 | 94.2 | 102 | 93.1 | 108 | 91.6 | 113 | 111 | 116 | 84.4 | 88.3 | 106 | 107 | 114 | 97.1% | 92.9% | 86.1
N=c1c(S(=O)(=O)c2ccccc2)cc2c(=O)n3ccccc3nc2n1C1CCCC1 | 86.2 | 117 | 61.1 | 90.3 | 85.9 | 85 | 84.2 | 80.2 | 102 | 104 | 78.1 | 87.2 | 50.9 | 82.5 | 86 | 64.6 | -1.39% (active) | 93.6% | 82
N#C/C(=C\c1ccc(-c2ccc(F)cc2)o1)c1nc(-c2ccco2)cs1 | 84.5 | 98.7 | 88.9 | 101 | 97.3 | 93.3 | 92.8 | 87.1 | 114 | 108 | 40.2 | 101 | 69.8 | 64.2 | 98.1 | 92 | 107% | 84.2% | 91.6
CCCCn1c(-c2ccc(O)cc2)cn2c3c(=O)[nH]c(=O)n(C)c3nc12 | 54.2 | 77.6 | 53.2 | 82.5 | 66.7 | 68.9 | 51.9 | 51.2 | 74.7 | 45.8 | 85.9 | 78 | 70.2 | 86.7 | 92.6 | 86.6 | 75.8% | 80% | 58.6
Cn1cc(-c2nc(-c3c[nH]c4ncccc34)cs2)c2cc(F)ccc21 | 19.6 | 19.6 | 31.6 | 53.3 | 36.7 | 33.6 | 51.4 | 47.6 | 60.5 | 28.3 | 14.5 | 51.3 | 29.4 | 23.2 | 24.1 | 12.8 | 42.3% | 25.8% | 23.9

Reference: PubChem BioAssay (NCI)
